Activity calls are given as the source filed them. Rule for the calls: active = hit-call score of the fitted dose curve at least 0.9, where 1 is the maximum; inactive = score below 0.9.

Read-out in the assay: growth arrest and DNA damage 45 (GADD45G), GADD45G (gene 10912)
Kind of assay: LTEA_HepaRG_GADD45G: Life Technologies and Expression Analysis (LTEA) Assay for growth arrest and DNA damage 45 (GADD45G) using HepaRG (AID 2283499). As to conditions: mRNA level, 48 h; actives raise or lower the signal. As to the method:
LTEA_HepaRG is a cell based, multiplexed-readout assay that uses HepaRG, a human liver cell line, with measurements taken at 48 hours after chemical dosing on a 96-well plate.LTEA_HepaRG_GADD45G is one of 102 assay component(s) measured in the LTEA HepaRG cell culture assay. It is a marker of Cell proliferation, survival, death.Data from the assay component LTEA_HepaRG_GADD45G was analyzed into 1 endpoint. This assay endpoint, LTEA_HepaRG_GADD45G, was analyzed with bidirectional fitting relative to DMSO as the negative control and baseline of activity. Using a type of inducible reporter, measures of mRNA induction for gain or loss-of-signal activity can be used to understand regulation of transcription factor activity. To generalize the intended target to other relatable targets, this assay endpoint is annotated to the mutagenicity response intended target family, where the subfamily is Cell proliferation, survival, death.
A total of 1060 chemcials from the ToxCast library were tested in eight-point concentration-response experiments. Cell culture and cytotoxicity assays were conducted at Thermo Fisher Scientific's Custom Services facility (Madison, WI). A single lot of human HepaRG cells (Thermo Fisher Scientific, Frederick, MD) was used for the cell culture experiments. 96-well format collagen type I coated plates of human HepaRG cells were prepared using established methods. Briefly, cryopreserved HepaRG cells were thawed, plated at a density of approximately 100,000 cells/well in HepaRG Thaw, Plate, and General Purpose media (HPRG770, Thermo Fisher Scientific), and incubated for 48 hours. 0.5% DMSO was selected as vehicle control to balance the requisite need of DMSO in HepaRG cultures to maintain differentiation (for example, baseline metabolism, proportions of hepatocytes vs. cholangiocytes), while enabling further hepatic receptor pathway activation (for example, PXR and CAR) in response to chemical exposure. 48 hours after plating, the culture medium was replaced with HepaRG Serum-Free Incudtion Media. Cells were exposed to each test chemical in duplicate and maintained in CO2 incubators for another 48 hours. Chemical plates were thawed to room temperature and 200x concentrations of treatment groups were prepared. 8-point conentration-reponse curves were made with the highest exposure at 100 uM, followed by half-log dilutions, all in 0.5% DMSO. Each test plate contained variouse controls, induction positive controls (1mM phenobarbital), cytotoxicity positive controls ([…] aflatoxin B1), vehicle controls (0.5% DMSO), and total lysis controls (0.5% DMSO). Cell morphology images were taken using an Essen IncuCyte FLR automated microscope, with six 96-well plates imaged in about 24 minutes. Images were captured and exported and JPEG files. Spent culture media was transfered to black-well plates for the LDH assay, and remaining media was sorted at -80 C for later use. Cells were treated with RLT buffer and frozen until shipped for gene expression analysis. Total RNA was isolated from the cell suspension in 75 uL of Buffer RLT (Qiagen, Germantown, MD 20874) by Quintiles/Expression Analysis (Durham, NC) using a custom isolation procedure. Total RNA from each plate well was transferred to a preamplification plate. Fluidigm's 96.96 Dynamic ArrayTM (Fluidigm, Amsterdam, the Netherlands) technology was used for gene expression analyses by quantitative reverse transcription polymerase chain reaction (qRT-PCR, performed by Quintiles/Expression Analysis, Durham, NC)89. Standard TaqManTM Assays (Applied Biosystems/ThermoFisher Scientific, Foster City, CA) were used to assess the expression of 93 genes selected based on their selectivity and sensitivity to important hepatic receptors known to be modulated by environmental chemicals; importance in human hepatocyte functionality; and hepatotoxicity. […]
As usually defined, the AC50 is the midpoint of the concentration-response curve, whichever way the signal moves. Turning to `Nc1ccccc1N`, the AC50 is 67.7 µM (active). Regarding `CNC(=O)[C@H]1O[C@@H](n2cnc3c(NCc4cc(Cl)ccc4OCc4cc(C)no4)ncnc32)[C@H](O)[C@@H]1N`, the outcome was inactive.

As for `CC=Cc1ccc(O)c(OC)c1`, the compound was classed as inactive.

Take `CCCCCCCCCCCC(=O)OC`: the outcome was inactive. On the same count and under the same terms, the entry for `CCCCc1ccc2c(n1)[C@@H](c1ccc(OC)cc1C[C@H](C)C(=O)O)[C@H](C(=O)O)[C@H]2c1ccc2c(c1)OCO2` is “inactive”; for `CCOC(=O)C(C)(C)Oc1ccc(Cl)cc1` it is “inactive”; for `C1CCC(SSC2CCCCC2)CC1` it is “inactive”.

As to `O=C(OCCCCCOC(=O)c1ccccc1)c1ccccc1`, the compound was called inactive. On the same count and under the same terms, the entry for `Cc1cc(NC(=O)C(=O)O)cc(C)c1Oc1ccc(O)c2c1CCC2` is “inactive”. Still for that read-out and setting: the entry for `C=CCc1ccc(O)c(OC)c1` is “inactive”; for `C=CCOC(=O)c1ccccc1C(=O)OCC=C` it is “inactive”; for `NS(=O)(=O)c1cc2c(cc1Cl)NCNS2(=O)=O` it is “inactive”.

As to `CCc1c(C(=O)NN2CCCCC2)nn(-c2ccc(Cl)cc2Cl)c1-c1ccc(Br)cc1`, the AC50 is 41.6 µM (active).

On to `Cc1oc(-c2ccccc2)nc1CCOc1cccc2c1ccn2CCC(=O)O`, for which the AC50 was 90.2 µM (active).

Turning to `CCCCCCOCCO`, the result was inactive. The same measure, in the same setting: the entry for `Cc1cc(=O)[nH]c(=S)[nH]1` is “inactive”.

With `O=c1c(O)c(-c2ccc(O)c(O)c2)oc2cc(O)cc(O)c12`, the result was inactive. Still for that read-out and setting: the entry for `COCCOCCOC` is “inactive”. Turning to `CC1(C)CC(N=C=O)CC(C)(CN=C=O)C1` (stereo not given), the call was inactive.

`NC(=O)Cn1c(=O)cc(CCN2CCN(c3nccc4sccc34)CC2)c2ccc(F)cc21`: the AC50 is 83.8 µM (active). Regarding `COc1ccc(C)cc1N`, the compound was classed as inactive. The same measure, in the same setting: the entry for `C[Si]1(C)O[Si](C)(C)O[Si](C)(C)O[Si](C)(C)O1` is “inactive”. Same read-out and setting: the same measure for `OC[C@@H](O)[C@@H](O)[C@H](O)[C@H](O)CO`: “inactive”; for `Cc1ccc(N(C)C)cc1`: “inactive”. Consider `COc1cc(-c2nc(NC(=O)c3cc4cc(C)cc(C)c4n3CC(=O)O)sc2CCC2CCCCC2)c(OC)cc1Cl`, for which the AC50 was 3.17 µM (active).

Consider `Oc1ccc2ccccc2c1N=Nc1ccccc1`, for which the concentration at half-maximal activity (AC50) was 12.6 µM (active). As for `CCOc1ccc2c(c1)C(C)=CC(C)(C)N2`, the result was inactive. On the same count and under the same terms, the same measure for `CC(C)c1ccc(C(=O)N=C(N)N)cc1S(C)(=O)=O`: “inactive”; for `NCC1(Cc2noc(=O)[nH]2)CCCCC1`: “inactive”; for `c1cc(-c2ccncc2)ccn1`: “inactive”. On to `Cc1nc(-c2ccc3c(c2)CCN(CCC2CCC(NC(=O)/C=C/c4ccc(F)cc4)CC2)CC3)no1` (stereo not given), for which the compound was classed as inactive. The same measure, in the same setting: the same measure for `COCCOC[C@H](CC1(C(=O)NC2CCC(C(=O)O)CC2)CCCC1)C(=O)Oc1ccc2c(c1)CCC2` (stereo not given in full): “inactive”; for `CCCCCCCC=O`: “inactive”; for `CNCc1cc(F)ccc1Oc1ccc(Cl)c(Cl)c1`: “inactive”. For `CCCCC(CC)COC(=O)CC(C(=O)OCC(CC)CCCC)S(=O)(=O)O` (stereo not given), the AC50 was 87 µM (active).

Take `Cc1cccc(C)c1O`: the result was inactive. The same measure, in the same setting: the same measure for `CCCCCC(=O)O`: “inactive”; for `CC(CO)OC(C)CO` (stereo not given) (tested in a mixture with another compound): “inactive”; for `CC(=O)OCCOCCOCCOC(C)=O`: “inactive”. Take `CN1CCN(Cc2cc(-c3ccc4[nH]c(=O)oc4c3)co2)[C@@H](c2ccc(F)cc2)C1`: the AC50 is 71.9 µM (active).

The values are drawn from PubChem BioAssay (EPA / NIEHS).
